# This is one part of a sample in which hits are shown more often than they occur.
# HT1080 IDH1KD tx: qHTS for induction of synthetic lethality in tumor cells producing 2HG: qHTS for the HT-1080-IDH1KD cell line; actives 2% (n = 360,000); Potency, µM (top dose mostly 46.1 µM), for the others: at the top dose activity, negative = toxicity, hits mostly cytotoxic; HT-1080 IDH1 knockdown viability, ATP luminescence, 48 h;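 also: potency is read from the fitted curve at half-maximal effect; 0% = DMSO wells and -100% = cell-free medium wells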
#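 In this qHTS, HT-1080 cells depleted of IDH1 are exposed for 48 h at 37 °C to compound titrations. Toxicity is scored from CellTiter-Glo luminescence, with DMSO as full viability and medium alone as none.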
# DT40 TDP1 CPT: qHTS for Inhibitors of human tyrosyl-DNA phosphodiesterase 1 (TDP1): qHTS in cells in presence of CPT; Potency, µM (highest dose often 46.2 µM), for inactives: at the top dose activity change, negative = growth inhibition, most hits filed as inhibitors; chicken DT40 Tdp1-/-;hTDP1 cells + 20 nM CPT, ATP luminescence, 48 h; actives 12% (n = 420,000); also: potency is read from the fitted curve at half-maximal effect; nearly all actives have a fitted effect of over 55% in size
#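 Chicken DT40 Tdp1-/- cells stably complemented with human TDP1 were seeded at 400 cells/well in medium containing 20 nM camptothecin, exposed to pin-transferred compounds, and grown at 37 °C for at least 48 hr. Viability was read as ATP luminescence.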
# DT40 TDP1 no CPT: qHTS for Inhibitors of human tyrosyl-DNA phosphodiesterase 1 (TDP1): qHTS in cells in absence of CPT. DT40 Tdp1-/- hTDP1 cells, no CPT, ATP luminescence, 48 h. Potency, µM (series often up to 46.2 µM), for the others: at the highest dose activity change, negative = growth inhibition, usual class: inhibitors. actives 15% (n = 420,000); also: potency is read from the fitted curve at half-maximal effect; nearly all actives have a fitted effect of over 55% in size
#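 Compound effects on proliferation are scored in DT40 Tdp1-/-;hTDP1 cells in the absence of CPT. ATP levels (CellTiter-Glo luminescence) are recorded after a ≥48 hr, 37 °C incubation.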
# 12-LOX inh: Primary qHTS assay for inhibitors of human arachidonate 12S-lipoxygenase (ALOX12): Round 2. purified 12hLO, xylenol orange hydroperoxide absorbance. Potency, µM (top dose mostly 108 µM), for the others: at the top dose activity change, negative = inhibition, actives largely listed as inhibitors. actives 1.1% (n = 580,000). AID 1671190, 2021; also: potency is read from the fitted curve at half-maximal effect
# Target sequence (P18054 whole entry, looked up): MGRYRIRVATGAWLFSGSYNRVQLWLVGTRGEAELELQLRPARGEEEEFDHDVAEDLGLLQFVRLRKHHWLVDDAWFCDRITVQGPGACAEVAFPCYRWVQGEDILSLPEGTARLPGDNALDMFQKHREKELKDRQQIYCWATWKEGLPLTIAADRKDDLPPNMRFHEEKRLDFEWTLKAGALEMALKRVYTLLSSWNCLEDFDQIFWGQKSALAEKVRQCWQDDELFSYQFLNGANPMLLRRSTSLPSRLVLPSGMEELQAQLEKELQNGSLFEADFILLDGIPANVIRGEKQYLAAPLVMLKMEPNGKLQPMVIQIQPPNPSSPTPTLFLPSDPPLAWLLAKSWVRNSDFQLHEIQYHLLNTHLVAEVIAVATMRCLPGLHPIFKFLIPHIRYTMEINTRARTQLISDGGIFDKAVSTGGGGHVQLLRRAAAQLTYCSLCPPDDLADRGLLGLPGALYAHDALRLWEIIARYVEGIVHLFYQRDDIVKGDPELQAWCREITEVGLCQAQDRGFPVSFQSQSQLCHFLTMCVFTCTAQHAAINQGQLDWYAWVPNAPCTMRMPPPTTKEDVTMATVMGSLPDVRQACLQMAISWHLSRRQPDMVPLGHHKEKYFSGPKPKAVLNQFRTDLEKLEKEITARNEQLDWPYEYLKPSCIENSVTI
#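 Purified human 12hLO (150 nM final) in 25 mM Hepes, 0.01% Triton X-100, pH 7.0 was preincubated 15 min at room temperature with compound. Then 40 uM arachidonic acid was added, 30 min. Hydroperoxide was read by Fe-XO absorbance ratio 573/405 nm.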
# HT1080NT lethal: qHTS for induction of synthetic lethality in tumor cells producing 2HG: qHTS for the HT-1080-NT fibrosarcoma cell line. actives 1.6% (n = 360,000). Potency, µM (series often up to 46.1 µM), inactives show at the highest dose activity, negative = less viability, hits mostly cytotoxic. HT-1080-NT fibrosarcoma viability, CellTiter-Glo ATP luminescence, 48 h;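 also: NT is the 2HG producing partner of a matched IDH1 knockdown line; potency is read from the fitted curve at half-maximal effect; 0% = DMSO-treated cells and -100% = media-only wells without cells; nearly all actives have a fitted effect of over 55% in size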
#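 Luminescent CellTiter-Glo readout after 48 hours of compound exposure at 37 degrees C defined viability of HT-1080-NT cells. Activity was normalized to DMSO wells and cell-free media wells; concentration-response curves were fitted and assigned curve classes.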
# IL1B secr inh: qHTS for Inhibitors of Inflammasome Signaling: IL-1-beta AlphaLISA Primary Screen; THP-1 LPS/ATP IL-1B secretion, AlphaLISA, 16 h; hits give low values; activity change, % at 57.5 µM; actives 4.7% (n = 360,000); in the data active = activity change below about -50%; inconclusive = mostly about -30% to -49%
#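 THP-1 cells pretreated 1 hr with compounds (up to 57.5 uM final), then stimulated with LPS (250 ng/mL final) plus ATP (1.25 mM final); secreted IL-1B measured by AlphaLISA after 16 hr, decreased signal indicating inhibition.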
# Active calls of the source: *; ? = inconclusive; . = not tested or not shown; [ ] = remark or other dose. Unless noted, calls follow the shape of the dose curve; as a rule, active = well fitted curve in the direction sought with a large enough effect; inconclusive = small, poorly fitted or top-dose-only effect, or another doubt; inactive = no such curve, though single readings can be large; an effect the other way counts as inactive or inconclusive. Unless noted, % is scaled to controls: 0 for no effect and ±100 for the full control effect.
SMILES,HT1080 IDH1KD tx,DT40 TDP1 CPT,DT40 TDP1 no CPT,12-LOX inh,HT1080NT lethal,IL1B secr inh
C=CCNC(=O)N1CC[C@H]2CC(=O)N(C3CCCCC3)CC[C@H]2C1,.,.,.,-3%[176 µM],.,.
COc1cc(-c2noc(C)c2-c2ccc(N(C)C)nc2)cc(OC)c1OC,0.18µM*,0.13µM*,0.037µM*,14%,0.0058µM*,81
COc1cc(C2CC(=O)N(c3ccc(C)c(Cl)c3)C3=C2C(=O)OC3)cc(OC)c1OC (stereo not drawn),.,-19%,-12%,-11%,.,.
COc1ccc(NC2C=CS(=O)(=O)C2)c(OC)c1 (stereo not drawn),-11%,-16%,-14%,?,-7%,-61*
C[C@H](NC(=O)C[C@@H]1CC[C@H]2[C@@H](COC[C@H](O)CN2Cc2ccc(C(F)(F)F)cc2)O1)c1ccccc1,-2%,18µM*,21µM*,-9%,3%,1
O=c1[nH]c(CN2CCN(S(=O)(=O)/C=C/c3ccccc3)CC2)nc2cc(Cl)ccc12,21µM*,?,?,-29%,9.2µM*,-8
Cc1ccc(-n2ncc3c(Nc4ccc(Oc5ccccc5)cc4)ncnc32)c(C)c1,.,16µM*,23µM*,?,.,.
CC1(Cc2ccc3c(c2)OCO3)C(=O)Nc2ccc(-c3cccc(C(F)(F)F)c3)cc21 (stereo not drawn),?,23µM*,21µM*,-25%,?,?
O=C(c1ccsc1)N1CCC(Cc2nc(C3CCOCC3)no2)CC1,.,.,.,14%,.,.
O=S(=O)(/N=C(\Sc1ccc(Cl)cc1)c1ccccc1)c1ccccc1,3%,12µM*,21µM*,?,4%,-113*
COc1cc2ncnc(N[C@H](C)c3ccccc3)c2cc1OC,-4%,18µM*,23µM*,.,-3%,40
O=C(O)c1ccc2c(c1)OCCOCCOCCO2,.,.,.,-25%,.,.
Cc1noc2ncnc(N3CCCCC3)c12,3%,-25%,?,0%,2%,6
CCOc1ccc(NC(=S)Nc2ccc(F)cc2)cc1,-4%,?,?,?,-1%,-1
S=c1[nH]nc(COc2ccc(Cl)cc2)n1-c1ccc(Cl)cc1,?,9%,-24%,?,-17%,4
COc1ccc(C(=O)N2CCCCCCNC(=O)[C@@H]3C[C@@H](c4nc(C(C)C)no4)C[C@@H]32)c(OC)n1,.,.,.,19%,.,.
Nc1ccn([C@H]2C[C@H](O)[C@@H](CO)O2)c(=O)n1,5%,12%,17%,-29%,48%,15
COc1ccc(C(=O)Nc2nc3ccccc3[nH]2)cc1OC,?,-21%,-23%,?,3%,-12
CC(C)Cn1c(N)c(C(=O)COC(=O)Cc2cccc(C(F)(F)F)c2)c(=O)n(C)c1=O,-5%,16µM*,21µM*,-6%,-13%,11
CC(=O)N1CC(CO)C2(CCN(C(=O)CC3CCCCC3)CC2)C1 (stereo not drawn),.,.,.,12%,.,.
CC(C)CC(=O)Nc1nc(=S)ss1,-2%[9.24 µM],?,10µM*,?,-2%,-1
O=S(=O)(c1ccccc1)N1CCC2(CCN(c3ccccc3)CC2)CC1,.,?,?,3%[57.4 µM],.,.
CCOC(=O)C1CCC(CN(Cc2ccccc2)S(=O)(=O)c2ccc(Br)cc2)CC1 (stereo not drawn),.,?,?,1%,.,.
O=C(N/N=C/c1c[nH]c2ccc(Br)cc12)c1ccn(Cc2ccc(Cl)cc2Cl)n1,?,?,21µM*,-8%,?,?

# Bioassay records (PubChem BioAssay)
